In PubChem BioAssay (NCI):
Several values for one entry are separate records, joined by “and”; a condition that tells them apart may be missing. Equal entries are not always repeated. The panel holds about 83,000 compounds, 20% with a hit somewhere; the sample as a whole holds those more often.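 48-hour exposure, single concentration, 96-well plates; percent growth endpoint where 0 means no net growth. Active: below 10.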 A number with no mark means an inactive call. Activity calls are given as the source filed them.

These compounds were tested on MDA-MB-468 breast (assay: NCI-60 one-dose screen, 48 h (100 = growth as untreated, 0 = no growth, -100 = all killed)). Details: 10 µM unless noted.

Point of comparison: `O=C1/C(=C2/C=Nc3ccccc32)N(O)c2ccccc21`, growth 62.2%. Against it:
- O=[N+]([O-])c1ccc(Oc2cc(Cl)c(Cl)cc2Cl)c(C(F)(F)F)c1 — higher, 100%
- CN(C)CCOC(=O)Nc1ccc(Cl)cc1 — higher, 104%
- O=[N+]([O-])c1ccc2c(c1)Cc1cc(F)ccc1-2 — lower, 53.9%
- N#CC1=C(N)Oc2c(sc3c(Br)cccc23)C1c1ccccn1 (stereo not given) — lower, 25.6%
- CCCCn1cnc2c(=O)[nH]cnc21 — higher, 104%
- CCn1c(Sc2nnc(NC(=O)CSC(=S)N3CCCCC3)s2)nc2c1c(=O)n(C)c(=O)n2C — higher, 98.7%
- CCOC(=O)[C@@H]1CCCN(S(=O)(=O)c2ccc(S(=O)(=O)N(CC)CC)c(F)c2)C1 — lower, 36%
- O=C(NOC[C@H](O)CO)c1ccc(F)c(F)c1Nc1ccc(I)cc1F — higher, 106%
- COc1nc(=O)n(C2C=CC(=O)O2)cc1F (stereo not given) — lower, 11.9%
- Nc1nc(N)c2nc3c(nc2n1)CCCCCCCCCC3 — lower, 58.1%
- COc1ccc2[nH]c(-c3ccccc3)cc2c1 — higher, 96.9%
- O=C(/C=C/Nc1ccc(S(=O)(=O)O)cc1)c1ccc(F)cc1 — higher, 95.8%
- O=C1c2c(c3c4cccnc4[nH]c3c3ccc4ccccc4c23)C(=O)N1O — lower, 45.5%
- COc1ccc(Cn2cc(C(=O)N=Nc3c(O)[nH]c4ccc(Br)cc34)nn2)cc1 — higher, 96.8%
- Cc1nc2cc(NC(=O)CN3CCN(CCN4C(=O)c5cccc6cccc(c56)C4=O)CC3)ccc2s1 — lower, 38.2%
- O=S(=O)(Oc1ccc(-c2ccc3sccc3c2)cc1)c1ccc(F)cc1 — higher, 86.9%
- O=C(Nc1cccnc1Nc1ccc(F)cc1)c1cn(Cc2cccc(Oc3ccccc3)c2)nn1 — higher, 63.5%
- OCc1ccccn1 — higher, 99.9%
- COc1nc2c(c(=O)n1C)CN(Cc1ccccc1)C=N2 — higher, 97.6%
- CC(=O)Nc1ccc(C)c(Nc2cc(-c3ccc(-n4cccn4)cc3)[nH]n2)c1 — lower, 20%
- COc1ccc(-c2nn(-c3ccc(NC(=O)c4ccc(Cl)c(Cl)c4)cc3)cc2-c2ccncc2)cc1Cl — lower, 47%
- C#C[C@]1(O)CC[C@H]2[C@@H]3CC=C4c5sc(-c6ccc(C)cc6)nc5CC[C@]4(C)[C@H]3CC[C@@]21C — higher, 84.4%
- Cc1nc2n[nH]c(N)c2nc1C — higher, 100%
- O=C1C=C(c2ccccc2)C(O)(c2ccccc2)C1 (stereo not given) — higher, 108%
- CCO/C=N/S(=O)(=O)c1cc2c(cc1Cl)NC=NS2(=O)=O — higher, 98.3%
- COc1cc(-c2nc3sccn3c2-c2ccnc(S(C)(=O)=O)n2)ccc1F — higher, 72.3%
- CN1CCN(Cc2ccc(NC(=O)c3cncc(C#Cc4cnccc4C#N)c3)cc2C(F)(F)F)CC1 — higher, 90.5%
- O=C(c1ccccc1)N(C(=S)NCCc1ccc(Cl)cc1)c1ccc(Cl)cc1 — lower, 16.7%
- Cc1cc(C)cc(Nc2cc(C)nc3nc(C(F)(F)F)nn23)c1 — lower, 25.5%
- Clc1ccc(I)c2ccccc12 — higher, 107%

With `CN(C)c1cccc2[nH]c(-c3[nH]ncc3Nc3ccnc(N)n3)nc12` the growth was -67.5% (active).
With `COc1cccc(CNc2ccc3ncnc(Nc4ccc(F)c(Cl)c4)c3c2)c1` the growth was -19.6% (active).
For `C#CC[C@@H]1C[C@]2(C)[C@H]3CC[C@@H]4[C@H]5C(C(=C)C)CC[C@]5(C(=O)NCCCCN)CC[C@@]4(C)[C@]3(C)CC[C@H]2C(C)(C)[C@H]1OC(C)=O` (stereo not given in full), the growth was -53.7% (active).
With `Nc1ccn(C2OC(CO)C(O)C2O)c(=O)n1` (stereo not given) the growth was 76% and 106% and 118%.
For `CN(Cc1cc(Br)cc(Br)c1O)Cc1cc(Br)cc(Br)c1O`, the growth was -1.21% (active).
`COc1cc(N2C(=O)[C@H](c3ccccc3)C2c2ccc(SC)cc2)cc(OC)c1OC` (stereo not given in full) was tested, and the growth was -9.99% (active).
With `CCCC(=O)NC(c1ccc2c(c1)OC(F)(F)O2)c1cc(C)c2cccnc2c1O` (stereo not given) the growth was -14.7% (active).
For `O=c1c2cccc3c(Nc4ccc(F)cc4)ccc(c32)c2nc3ccccc3n12`, the growth was -43.8% (active).
`CCN1C(=O)N(CC)C2Nn3c(s/c(=C\c4ccc([N+](=O)[O-])cc4)c3=O)=NC21` (stereo not given) was tested, and the growth was 7.37% (active).
